Assay results published in the supplement of paper PMC7411054.

What was measured:
Settings in all cases: treatment time: 24 h
A549-ACTB-RAB5A [1] = experiment: lowest phenotypically active concentration; higher = less potent
Method in brief: (§1)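 Fifteen reporter lines derived from A549, HepG2 and WPMY1 cells by gene editing, carrying BFP for segmentation plus GFP and RFP/FusionRed markers, were exposed to 0.3, 1, 3 or 9 µM for 24 h in four wells each and imaged live. Live-cell features from each well were normalised to solvent control wells. A well set counted as deviating when ≥3 of 4 wells lay beyond the 95th percentile of control Euclidean distances, and as reproducible when the median replicate Pearson correlation exceeded the 95th percentile of non-replicates. Phenotypic activity was assigned only when both criteria were met.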

A549-CANX-COX4 [2] = experiment: as above
Method in brief: as §1

A549-GM130-SQSTM1 [3] = experiment: as above
Method in brief: as §1

A549-TP53BP1-CLTA [4] = experiment: as above
Method in brief: as §1

A549-TUBA1B-RELA [5] = experiment: as above
Method in brief: as §1

A549-ACTB-RAB5A [6] = experiment: phenotypically active (imaging signature differs from DMSO and reproducible) at any of 0.3-9 uM (binary (1 = active, 0 = inactive)); higher = active
Method in brief: as §1

A549-CANX-COX4 [7] = experiment: as above
Method in brief: as §1

A549-GM130-SQSTM1 [8] = experiment: as above
Method in brief: as §1

A549-TP53BP1-CLTA [9] = experiment: as above
Method in brief: as §1

A549-TUBA1B-RELA [10] = experiment: as above
Method in brief: as §1

HepG2-ACTB-RAB5A = experiment: as above
Method in brief: as §1

HepG2-CANX-COX4 = experiment: as above
Method in brief: as §1

HepG2-GM130-SQSTM1 = experiment: as above
Method in brief: as §1

HepG2-TP53BP1-CLTA = experiment: as above
Method in brief: as §1

HepG2-TUBA1B-RELA = experiment: as above
Method in brief: as §1

WPMY1-ACTB-RAB5A = experiment: as above
Method in brief: as §1

WPMY1-CANX-COX4 = experiment: as above
Method in brief: as §1

WPMY1-GM130-SQSTM1 = experiment: as above
Method in brief: as §1

WPMY1-TP53BP1-CLTA = experiment: as above
Method in brief: as §1

WPMY1-TUBA1B-RELA = experiment: as above
Method in brief: as §1

Nc1ccc(-c2cccc3c(=O)cc(N4CCOCC4)oc23)cc1
active: phenotypically active (A549-ACTB-RAB5A [6]) 1 | phenotypically active (A549-CANX-COX4 [7]) 1 | phenotypically active (A549-GM130-SQSTM1 [8]) 1 | phenotypically active (A549-TP53BP1-CLTA [9]) 1 | phenotypically active (A549-TUBA1B-RELA [10]) 1 | phenotypically active (HepG2-ACTB-RAB5A) 1 | phenotypically active (HepG2-CANX-COX4) 1 | phenotypically active (HepG2-GM130-SQSTM1) 1 | phenotypically active (HepG2-TP53BP1-CLTA) 1 | phenotypically active (HepG2-TUBA1B-RELA) 1 | phenotypically active (WPMY1-ACTB-RAB5A) 1 | phenotypically active (WPMY1-CANX-COX4) 1 | phenotypically active (WPMY1-GM130-SQSTM1) 1 | phenotypically active (WPMY1-TP53BP1-CLTA) 1 | phenotypically active (WPMY1-TUBA1B-RELA) 1
9 µM: lowest phenotypically active concentration (A549-CANX-COX4 [2]) | lowest phenotypically active concentration (A549-GM130-SQSTM1 [3]) | lowest phenotypically active concentration (A549-TP53BP1-CLTA [4]) | lowest phenotypically active concentration (A549-TUBA1B-RELA [5])
3 µM: lowest phenotypically active concentration (A549-ACTB-RAB5A [1])

COc1cc([C@@H]2c3cc4c(cc3[C@@H](O[C@@H]3O[C@@H]5CO[C@@H](c6cccs6)O[C@H]5[C@H](O)[C@H]3O)[C@H]3COC(=O)[C@H]23)OCO4)cc(OC)c1O [teniposide]
active: phenotypically active (A549-ACTB-RAB5A [6]) 1 | phenotypically active (A549-CANX-COX4 [7]) 1 | phenotypically active (A549-GM130-SQSTM1 [8]) 1 | phenotypically active (A549-TP53BP1-CLTA [9]) 1 | phenotypically active (A549-TUBA1B-RELA [10]) 1 | phenotypically active (HepG2-ACTB-RAB5A) 1 | phenotypically active (HepG2-CANX-COX4) 1 | phenotypically active (HepG2-GM130-SQSTM1) 1 | phenotypically active (HepG2-TP53BP1-CLTA) 1 | phenotypically active (HepG2-TUBA1B-RELA) 1 | phenotypically active (WPMY1-ACTB-RAB5A) 1 | phenotypically active (WPMY1-CANX-COX4) 1 | phenotypically active (WPMY1-GM130-SQSTM1) 1 | phenotypically active (WPMY1-TP53BP1-CLTA) 1 | phenotypically active (WPMY1-TUBA1B-RELA) 1
≤ 0.3 µM: lowest phenotypically active concentration (A549-ACTB-RAB5A [1]) | lowest phenotypically active concentration (A549-CANX-COX4 [2]) | lowest phenotypically active concentration (A549-GM130-SQSTM1 [3]) | lowest phenotypically active concentration (A549-TP53BP1-CLTA [4]) | lowest phenotypically active concentration (A549-TUBA1B-RELA [5])

CC[C@H](CO)Nc1nc(NCc2ccc(-c3ccccn3)cc2)c2ncn(C(C)C)c2n1
active: phenotypically active (A549-ACTB-RAB5A [6]) 1 | phenotypically active (A549-CANX-COX4 [7]) 1 | phenotypically active (A549-GM130-SQSTM1 [8]) 1 | phenotypically active (A549-TP53BP1-CLTA [9]) 1 | phenotypically active (A549-TUBA1B-RELA [10]) 1 | phenotypically active (HepG2-ACTB-RAB5A) 1 | phenotypically active (HepG2-CANX-COX4) 1 | phenotypically active (HepG2-GM130-SQSTM1) 1 | phenotypically active (HepG2-TP53BP1-CLTA) 1 | phenotypically active (HepG2-TUBA1B-RELA) 1 | phenotypically active (WPMY1-ACTB-RAB5A) 1 | phenotypically active (WPMY1-CANX-COX4) 1 | phenotypically active (WPMY1-GM130-SQSTM1) 1 | phenotypically active (WPMY1-TP53BP1-CLTA) 1 | phenotypically active (WPMY1-TUBA1B-RELA) 1
≤ 0.3 µM: lowest phenotypically active concentration (A549-ACTB-RAB5A [1]) | lowest phenotypically active concentration (A549-CANX-COX4 [2]) | lowest phenotypically active concentration (A549-GM130-SQSTM1 [3]) | lowest phenotypically active concentration (A549-TP53BP1-CLTA [4]) | lowest phenotypically active concentration (A549-TUBA1B-RELA [5])

Cc1ccc(/C(=C/CN2CCCC2)c2cccc(/C=C/C(=O)O)n2)cc1 [acrivastine]
9 µM: lowest phenotypically active concentration (A549-CANX-COX4 [2]) | lowest phenotypically active concentration (A549-TP53BP1-CLTA [4])
3 µM: lowest phenotypically active concentration (A549-GM130-SQSTM1 [3])
active: phenotypically active (A549-ACTB-RAB5A [6]) 1 | phenotypically active (A549-CANX-COX4 [7]) 1 | phenotypically active (A549-GM130-SQSTM1 [8]) 1 | phenotypically active (A549-TP53BP1-CLTA [9]) 1 | phenotypically active (A549-TUBA1B-RELA [10]) 1 | phenotypically active (HepG2-ACTB-RAB5A) 1 | phenotypically active (HepG2-CANX-COX4) 1 | phenotypically active (HepG2-GM130-SQSTM1) 1 | phenotypically active (HepG2-TP53BP1-CLTA) 1 | phenotypically active (HepG2-TUBA1B-RELA) 1 | phenotypically active (WPMY1-ACTB-RAB5A) 1 | phenotypically active (WPMY1-CANX-COX4) 1 | phenotypically active (WPMY1-GM130-SQSTM1) 1 | phenotypically active (WPMY1-TP53BP1-CLTA) 1 | phenotypically active (WPMY1-TUBA1B-RELA) 1
1 µM: lowest phenotypically active concentration (A549-ACTB-RAB5A [1]) | lowest phenotypically active concentration (A549-TUBA1B-RELA [5])

Nc1ncnc2c1c(-c1cnc3[nH]ccc3c1)nn2C1CCCC1
≤ 0.3 µM: lowest phenotypically active concentration (A549-ACTB-RAB5A [1]) | lowest phenotypically active concentration (A549-GM130-SQSTM1 [3]) | lowest phenotypically active concentration (A549-TP53BP1-CLTA [4]) | lowest phenotypically active concentration (A549-TUBA1B-RELA [5])
active: phenotypically active (A549-ACTB-RAB5A [6]) 1 | phenotypically active (A549-CANX-COX4 [7]) 1 | phenotypically active (A549-GM130-SQSTM1 [8]) 1 | phenotypically active (A549-TP53BP1-CLTA [9]) 1 | phenotypically active (A549-TUBA1B-RELA [10]) 1 | phenotypically active (HepG2-ACTB-RAB5A) 1 | phenotypically active (HepG2-CANX-COX4) 1 | phenotypically active (HepG2-GM130-SQSTM1) 1 | phenotypically active (HepG2-TP53BP1-CLTA) 1 | phenotypically active (HepG2-TUBA1B-RELA) 1 | phenotypically active (WPMY1-ACTB-RAB5A) 1 | phenotypically active (WPMY1-CANX-COX4) 1 | phenotypically active (WPMY1-GM130-SQSTM1) 1 | phenotypically active (WPMY1-TP53BP1-CLTA) 1 | phenotypically active (WPMY1-TUBA1B-RELA) 1
1 µM: lowest phenotypically active concentration (A549-CANX-COX4 [2])

COc1c(C)cnc(Cn2cc(C#CCC(C)(C)O)c3c(Cl)nc(N)nc32)c1C
active: phenotypically active (A549-ACTB-RAB5A [6]) 1 | phenotypically active (A549-CANX-COX4 [7]) 1 | phenotypically active (A549-GM130-SQSTM1 [8]) 1 | phenotypically active (A549-TP53BP1-CLTA [9]) 1 | phenotypically active (A549-TUBA1B-RELA [10]) 1 | phenotypically active (HepG2-ACTB-RAB5A) 1 | phenotypically active (HepG2-CANX-COX4) 1 | phenotypically active (HepG2-GM130-SQSTM1) 1 | phenotypically active (HepG2-TP53BP1-CLTA) 1 | phenotypically active (HepG2-TUBA1B-RELA) 1 | phenotypically active (WPMY1-ACTB-RAB5A) 1 | phenotypically active (WPMY1-CANX-COX4) 1 | phenotypically active (WPMY1-GM130-SQSTM1) 1 | phenotypically active (WPMY1-TP53BP1-CLTA) 1 | phenotypically active (WPMY1-TUBA1B-RELA) 1
≤ 0.3 µM: lowest phenotypically active concentration (A549-ACTB-RAB5A [1]) | lowest phenotypically active concentration (A549-CANX-COX4 [2]) | lowest phenotypically active concentration (A549-GM130-SQSTM1 [3]) | lowest phenotypically active concentration (A549-TP53BP1-CLTA [4]) | lowest phenotypically active concentration (A549-TUBA1B-RELA [5])

COc1ccc(S(=O)(=O)N(CCO)c2ccccc2CN(C)C/C=C/c2ccc(Cl)cc2)cc1
9 µM: lowest phenotypically active concentration (A549-CANX-COX4 [2]) | lowest phenotypically active concentration (A549-TP53BP1-CLTA [4])
3 µM: lowest phenotypically active concentration (A549-ACTB-RAB5A [1]) | lowest phenotypically active concentration (A549-GM130-SQSTM1 [3]) | lowest phenotypically active concentration (A549-TUBA1B-RELA [5])
active: phenotypically active (A549-ACTB-RAB5A [6]) 1 | phenotypically active (A549-CANX-COX4 [7]) 1 | phenotypically active (A549-GM130-SQSTM1 [8]) 1 | phenotypically active (A549-TP53BP1-CLTA [9]) 1 | phenotypically active (A549-TUBA1B-RELA [10]) 1 | phenotypically active (HepG2-ACTB-RAB5A) 1 | phenotypically active (HepG2-CANX-COX4) 1 | phenotypically active (HepG2-GM130-SQSTM1) 1 | phenotypically active (HepG2-TP53BP1-CLTA) 1 | phenotypically active (HepG2-TUBA1B-RELA) 1 | phenotypically active (WPMY1-ACTB-RAB5A) 1 | phenotypically active (WPMY1-CANX-COX4) 1 | phenotypically active (WPMY1-GM130-SQSTM1) 1 | phenotypically active (WPMY1-TP53BP1-CLTA) 1 | phenotypically active (WPMY1-TUBA1B-RELA) 1

O=C(CCCCCCC(=O)Nc1ccccc1)NO
active: phenotypically active (A549-ACTB-RAB5A [6]) 1 | phenotypically active (A549-CANX-COX4 [7]) 1 | phenotypically active (A549-GM130-SQSTM1 [8]) 1 | phenotypically active (A549-TP53BP1-CLTA [9]) 1 | phenotypically active (A549-TUBA1B-RELA [10]) 1 | phenotypically active (HepG2-ACTB-RAB5A) 1 | phenotypically active (HepG2-CANX-COX4) 1 | phenotypically active (HepG2-GM130-SQSTM1) 1 | phenotypically active (HepG2-TP53BP1-CLTA) 1 | phenotypically active (HepG2-TUBA1B-RELA) 1 | phenotypically active (WPMY1-ACTB-RAB5A) 1 | phenotypically active (WPMY1-CANX-COX4) 1 | phenotypically active (WPMY1-GM130-SQSTM1) 1 | phenotypically active (WPMY1-TP53BP1-CLTA) 1 | phenotypically active (WPMY1-TUBA1B-RELA) 1
≤ 0.3 µM: lowest phenotypically active concentration (A549-ACTB-RAB5A [1])
1 µM: lowest phenotypically active concentration (A549-CANX-COX4 [2]) | lowest phenotypically active concentration (A549-GM130-SQSTM1 [3]) | lowest phenotypically active concentration (A549-TP53BP1-CLTA [4]) | lowest phenotypically active concentration (A549-TUBA1B-RELA [5])
